Bioassay records from PubChem.
Sampled rows, rich in hits. Any-hit rate of the full collection: about 4.6%.
IL1B NFkB inh: blocks IL-1B driven NFkB nuclear translocation in HUVEC cells; inhibition, % at 2 µM; 94,000 tested, 0.43% active; HUVEC IL-1B NFkB p65 nuclear translocation imaging;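 active = inhibition above about 30% together with a positive call from visual inspection of the well image, limit read from the data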;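 also: nuclear over cytoplasmic p65 intensity ratio measured by imaging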
IL1B cytotox: HUVEC cytotoxicity counter-screen, IL-1B stimulated; AID 845; HUVEC cell count loss, Hoechst imaging; 94,000 tested, 0.41% active; cell count reduction, % at 2 µM;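 active = cell count reduction more than 3 SD above the screen-wide mean, cut at about 70% in these data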
sEH act: increases human soluble epoxide hydrolase activity; P34913; purified human sEH enzymatic activity, activator screen; activation, % at 2 µM; 91,000 tested, 0.04% active; in the data active = activation above about 37%
Target sequence (P34913 whole entry, looked up): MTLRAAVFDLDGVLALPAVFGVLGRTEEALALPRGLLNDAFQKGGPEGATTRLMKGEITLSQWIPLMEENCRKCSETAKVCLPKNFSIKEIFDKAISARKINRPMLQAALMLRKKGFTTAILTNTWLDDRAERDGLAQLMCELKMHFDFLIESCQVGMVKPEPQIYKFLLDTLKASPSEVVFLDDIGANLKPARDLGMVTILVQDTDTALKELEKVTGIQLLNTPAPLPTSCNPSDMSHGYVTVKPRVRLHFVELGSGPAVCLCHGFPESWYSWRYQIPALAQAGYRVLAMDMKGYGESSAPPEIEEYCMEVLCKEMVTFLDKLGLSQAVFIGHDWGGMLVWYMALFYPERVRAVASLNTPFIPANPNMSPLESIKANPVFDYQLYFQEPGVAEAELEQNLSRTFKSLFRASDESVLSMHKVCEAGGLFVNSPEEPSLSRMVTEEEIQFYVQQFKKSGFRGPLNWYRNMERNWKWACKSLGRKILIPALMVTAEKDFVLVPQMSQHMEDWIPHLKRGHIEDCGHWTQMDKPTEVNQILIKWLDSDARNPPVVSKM
sEH inh: soluble epoxide hydrolase (human) inhibition; AID 707; recombinant human sEH enzymatic activity assay; P34913; inhibition, % at 2 µM; 91,000 tested, 0.34% active; in the data active = inhibition above about 80%
Cav3 T inh: blocks human Cav3.2 T-type calcium channel; O95180; Cav3.2-expressing cells, Fluo-4 calcium fluorescence FDSS; stronger effect = lower value; B-score at 10 µM; 100,000 tested, 4% active; AID 449739;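 active = single-dose well whose peak fluorescence ratio is a statistical outlier from its plate by either plate-standardised score or position-corrected B-score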
IL1B NFkB pot: enhances IL-1B driven NFkB nuclear translocation; activation, % at 2 µM; 94,000 tested, 0.3% active; HUVEC IL-1B NFkB p65 nuclear translocation imaging;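 active = activation above 40%, about the mean plus 3 SD, also judged a hit on visual image review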;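 also: percent activation is computed from the nuclear over cytoplasmic p65 intensity ratio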
Large screens that a line does not name were inactive.

O=C(NC12CC3CC(CC(C3)C1)C2)N1CCC(O)(c2ccc3c(c2)OCO3)CC1	sEH inh 88.2
Cc1ccc(OCC(=O)N2CCN(c3nnc(-c4ccc(C)cc4)c4ccccc34)CC2)cc1	Cav3 T inh -7.4
CNC(=S)N1N=C(c2ccc(Br)cc2)CC1c1ccc(Br)cc1 (centres undefined)	Cav3 T inh -6.7
Cc1cc(C)cc(NC2=NC3(CCCCC3)N=C(N)N2)c1	none
O=C(NCC(c1cccnc1)N1CCN(c2ccccc2)CC1)c1ccc2c(c1)OCO2 (centres undefined)	none
Cc1cc(N2CCN(c3ccccc3)CC2)nc(NCc2ccccc2)n1	none (no result: sEH act, sEH inh)
COc1ccccc1NC=C1C(=O)OC(C)(C)OC1=O	IL1B NFkB inh 91.2 (no result: sEH act, sEH inh)
O=C(/C=C/c1ccco1)NC(=S)NNC(=O)c1ccco1	none
O=C1N(O)C2(C=CCCC2)/C(=N\O)C12CCCCC2 (centres undefined)	none
COc1ccc(CNC(=O)C(C#N)c2nc3ccccc3nc2N2CCN(C)CC2)cc1 (centres undefined)	none
Brc1ccc(CSc2nnc(-c3ccccn3)n2Cc2ccco2)cc1	Cav3 T inh -5.1
O=C(N/N=C\c1ccc(Cl)s1)c1cccs1	sEH inh 94
Cc1cc(=O)[nH]c(SCCCOc2ccc(F)cc2)n1	none
CC(CCc1ccccc1)NC(=O)CN1CCN(Cc2ccc(Cl)cc2)C1=O (centres undefined)	Cav3 T inh -8.2
O=C(CN1C(=O)COc2ccccc21)c1cccc(Cl)c1	none (no result: IL1B NFkB inh, IL1B cytotox, sEH act, sEH inh, IL1B NFkB pot)
CC(C)CC(COCc1ccc([N+](=O)[O-])cc1)N1CCN(C(=O)c2ccc(C(F)(F)F)cc2)CCC1=O (centres undefined)	none (no result: IL1B NFkB inh, IL1B cytotox, sEH act, sEH inh, IL1B NFkB pot)
O=C(O)CSc1nc2ccccc2o1	none (no result: Cav3 T inh)
C=CCn1c(SCc2c(C(=O)OC)sc(N)c2C(=O)OC)nnc1-c1ccc(Br)cc1	Cav3 T inh -4.6
CN(C)c1cccc(C(=O)n2cc(C(=O)c3cc(F)ccc3O)cn2)c1	Cav3 T inh -3.9
CCOC(=O)NC(NC(=S)Nc1ccccc1[N+](=O)[O-])C(Cl)(Cl)Cl (centres undefined)	none (no result: IL1B NFkB inh, IL1B cytotox, IL1B NFkB pot)
CCCCOc1ccccc1NC(=O)c1ccco1	Cav3 T inh -4.46
Nc1nnc(Cc2ccc(Cl)c(Cl)c2)s1	none
C[C@@H]1NC(=O)[C@H](CCC(N)=O)NC(=O)c2cc([N+](=O)[O-])cc(I)c2NCCC[C@@H](C(N)=O)NC1=O	none (no result: IL1B NFkB inh, IL1B cytotox, sEH act, sEH inh, IL1B NFkB pot)
O/N=C/c1ccccc1OCc1ccc(Cl)cc1	none
C[C@@H](C(=O)Nc1ccc2ccccc2c1)[C@H]1C[C@]1(C)[C@H](NS(=O)(=O)c1ccc(-c2ccccc2)cc1)c1ccccc1	none (no result: IL1B NFkB inh, IL1B cytotox, sEH act, sEH inh, IL1B NFkB pot)
O=C1CC(N2CCN(c3cccc(C(F)(F)F)c3)CC2)C(=O)N1c1ccccc1F (centres undefined)	Cav3 T inh -3.2
CSc1ncccc1C(=O)OCC(=O)c1cc2ccccc2o1	none
Cc1cccc(NC(=O)Cn2c(=O)n(Cc3ccco3)c(=N)c3c4c(sc32)COC(C)(C)C4)c1	Cav3 T inh -4.2 (no result: sEH act, sEH inh)
CCOC(=O)Cn1c(=N)n(CCOc2ccc3ccccc3c2)c2ccccc21	none
Cc1ccc(C)c(S(=O)(=O)C(C#N)c2nc3ccccc3nc2N2CC(C)OC(C)C2)c1 (centres undefined)	Cav3 T inh -5.7
Cn1nc(C(F)(F)F)c(/C=N/OC(=O)c2ccccc2Cl)c1SCc1ccccc1Cl	Cav3 T inh -6.6
CCO/N=C(\C)c1c(O)c(CC)c(-c2ccccc2)n(-c2ccccc2)c1=O	Cav3 T inh -3.9
CC(C)Oc1ccc(/C=N/NC(=O)C2CCCN2S(=O)(=O)c2ccc(Cl)cc2)cc1 (centres undefined)	Cav3 T inh -4.7
CC(C)CCn1nnnc1C(c1ccc(F)cc1)N1CCN(C(=O)c2ccco2)CC1 (centres undefined)	none
COc1ccc(-c2nnc(N3CCCCC3)c3ccccc23)cc1	Cav3 T inh -4.6
O=P(CCCCCCCCCP(=O)(c1ccccc1)c1ccccc1)(c1ccccc1)c1ccccc1	Cav3 T inh -9.6
Cc1ccccc1Cn1nc(C)c(NC(=O)c2noc3c2CCc2ccccc2-3)c1C	Cav3 T inh -6.9
Cc1cc(C)c(S(=O)(=O)N2CCCCC2)c(C)c1-n1ncnn1	none
c1ccc2c(c1)nc1n2CC2CON(C3CCCCC3)C12 (centres undefined)	none (no result: IL1B NFkB inh, IL1B cytotox, sEH act, sEH inh, IL1B NFkB pot)
CCOC(=O)c1cnc(SCCc2ccccc2)nc1N	none
Cc1ccc(C(=O)OCc2ccc3c(c2)OCO3)cc1S(=O)(=O)N1CCCCC1	Cav3 T inh -4.1
COc1cccc(N(CC(=O)NCCSc2ccc(Cl)cc2)S(C)(=O)=O)c1	Cav3 T inh -5.5
CC1(C)CC(CC(=O)O)(c2ccc(F)cc2)CCO1 (centres undefined)	none
COc1cccc(NC(=O)c2ccc(CN3CCN(c4ccccc4)CC3)cc2)c1	Cav3 T inh -5.4
O=C(CCCOc1ccccc1)N1CCN(c2ccc(F)cc2)CC1	Cav3 T inh -7.8
O=C(Cc1ccccc1)NC(NCCc1ccccc1)C(Cl)(Cl)Cl (centres undefined)	Cav3 T inh -10
CCCCC(=O)OCCNC(=O)c1cc2ccccc2oc1=O	none
COc1cccc(N2CCN(CC(=O)NCc3cccs3)CC2)c1	none
Cc1ccc(-c2nn3c(C)nnc3s2)cc1NC(=O)CSc1ccc(Cl)cc1	IL1B NFkB pot 63.3
COc1cccc(NC(=O)CCc2nc(-c3ccccc3F)no2)c1	IL1B cytotox 82
O=C(COc1cccc2ccccc12)N1c2ccccc2CCc2ccccc21	Cav3 T inh -6.6
Cc1cccc(-n2c(CCN3C(=O)c4ccccc4C3=O)nc3ccccc3c2=O)n1	none
O=C(Nc1ccc(Cc2ccncc2)cc1)C1CCC(N2C(=O)C3C4C=CC(C4)C3C2=O)CC1 (centres undefined)	none
Cc1ccc(C)c(N(CC(=O)NC2CCCC2)C(=O)c2cc3cc4cc(C)ccc4nc3s2)c1	none
CCOC(=O)c1cnc(SCC(=O)Nc2cc(OC)cc(OC)c2)nc1N	IL1B NFkB pot 50
Cc1noc(NS(=O)(=O)c2ccc(NC(=O)CSc3nc4ccccc4s3)cc2)c1C	IL1B cytotox 74
OC(CNCc1ccc(F)cc1)(c1ccc(F)cc1)c1ccc(F)cc1	Cav3 T inh -4.2 (no result: IL1B NFkB inh, IL1B cytotox, sEH act, sEH inh, IL1B NFkB pot)
O=C1CSC(c2cn(-c3ccccc3)nc2-c2cccs2)N1CC1CCCO1 (centres undefined)	Cav3 T inh -5.04
O=C(NCc1ccccc1)c1csc2c1CCCCC2	none
Cc1ccc(-c2cn(S(=O)(=O)c3cccc4nsnc34)nc2N)cc1	Cav3 T inh -7.76
